# Compounds with a hit are over-represented: about 1.8% of the library has one in this group of screens.
# eIF4E 4G PPI = eIF4E/eIF4G interaction inhibition in translation initiation; hit rate 0.37% among 220,000; inhibition, % at 21.7 µM; TR-FRET eIF4E-eIF4GI(517-606) binding, 2 h; AID 782; P63073+Q04637;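 active = inhibition above about 30%, limit read from the data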;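 note: 0% = full FRET control wells and 100% = background wells lacking eIF4GI fragment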
# Target sequence (P63073 whole entry, looked up, the tested form may be a part): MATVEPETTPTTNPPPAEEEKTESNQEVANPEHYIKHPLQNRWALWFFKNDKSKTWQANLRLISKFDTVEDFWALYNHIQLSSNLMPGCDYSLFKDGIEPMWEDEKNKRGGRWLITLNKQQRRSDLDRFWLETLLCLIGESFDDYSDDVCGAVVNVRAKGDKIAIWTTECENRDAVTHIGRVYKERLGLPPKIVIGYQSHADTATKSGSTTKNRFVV
# Target sequence (Q04637 whole entry, looked up, the tested form may be a part): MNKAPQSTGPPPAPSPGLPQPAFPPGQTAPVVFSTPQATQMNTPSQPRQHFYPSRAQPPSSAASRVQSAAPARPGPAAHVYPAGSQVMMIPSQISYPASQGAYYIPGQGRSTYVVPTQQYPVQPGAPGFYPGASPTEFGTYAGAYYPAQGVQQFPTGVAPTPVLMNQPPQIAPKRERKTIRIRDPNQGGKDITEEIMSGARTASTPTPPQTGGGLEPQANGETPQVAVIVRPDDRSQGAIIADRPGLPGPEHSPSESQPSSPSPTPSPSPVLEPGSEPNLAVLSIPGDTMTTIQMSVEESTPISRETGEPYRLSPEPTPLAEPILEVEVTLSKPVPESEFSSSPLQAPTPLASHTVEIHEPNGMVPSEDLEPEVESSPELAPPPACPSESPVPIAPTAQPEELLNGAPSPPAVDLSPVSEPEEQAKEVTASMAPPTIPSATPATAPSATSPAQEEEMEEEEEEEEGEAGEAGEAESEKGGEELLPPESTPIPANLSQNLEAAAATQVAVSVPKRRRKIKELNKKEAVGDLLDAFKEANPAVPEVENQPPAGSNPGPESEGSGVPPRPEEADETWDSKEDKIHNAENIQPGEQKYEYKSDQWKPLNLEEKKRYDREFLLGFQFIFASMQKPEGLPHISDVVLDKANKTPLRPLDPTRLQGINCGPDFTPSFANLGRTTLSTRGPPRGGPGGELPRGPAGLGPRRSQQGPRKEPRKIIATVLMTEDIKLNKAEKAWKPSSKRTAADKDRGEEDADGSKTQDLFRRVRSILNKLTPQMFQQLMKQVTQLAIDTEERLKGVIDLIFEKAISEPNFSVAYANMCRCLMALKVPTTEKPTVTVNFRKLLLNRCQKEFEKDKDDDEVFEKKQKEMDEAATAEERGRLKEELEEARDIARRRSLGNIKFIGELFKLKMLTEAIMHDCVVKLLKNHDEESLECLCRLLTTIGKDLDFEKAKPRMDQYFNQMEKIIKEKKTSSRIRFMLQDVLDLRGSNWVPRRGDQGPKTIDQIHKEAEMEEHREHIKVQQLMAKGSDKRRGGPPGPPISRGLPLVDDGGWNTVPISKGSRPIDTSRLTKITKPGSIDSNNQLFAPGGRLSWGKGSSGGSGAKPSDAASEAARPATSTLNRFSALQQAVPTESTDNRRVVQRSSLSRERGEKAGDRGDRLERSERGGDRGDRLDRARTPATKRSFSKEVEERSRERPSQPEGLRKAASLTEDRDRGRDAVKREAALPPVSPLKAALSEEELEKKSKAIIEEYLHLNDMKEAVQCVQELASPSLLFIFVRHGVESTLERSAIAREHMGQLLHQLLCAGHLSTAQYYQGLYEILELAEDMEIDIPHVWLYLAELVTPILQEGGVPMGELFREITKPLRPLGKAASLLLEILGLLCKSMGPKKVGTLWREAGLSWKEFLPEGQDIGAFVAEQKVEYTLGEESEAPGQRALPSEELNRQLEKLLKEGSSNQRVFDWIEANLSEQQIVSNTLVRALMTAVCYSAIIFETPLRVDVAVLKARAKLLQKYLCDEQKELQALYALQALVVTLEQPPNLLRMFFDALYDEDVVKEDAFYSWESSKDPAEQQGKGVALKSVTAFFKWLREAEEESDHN
# PERK inhibitor = blocks human PERK kinase; CHO PERK-DD fusion, SEAP luminescence translation reporter; inhibition, % at 5.6 µM; hit rate 0.17% among 220,000; AID 1416;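 active = inhibition above the mean inhibition of all tested compounds plus 3 SD, set separately per screening campaign, cut at about 2.9% in these data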;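 note: PERK kinase domain activated by AP20187 dimerizer at 100 nM; 0% = DMSO with dimerizer and 100% = rapamycin at 8.4 µM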
# EP2 antag = EP2 receptor (human) inhibition; P43116; C6 glioma cells expressing human EP2, cAMP TR-FRET; cells stimulated with saturating PGE2; inhibition, % at 25 µM; hit rate 0.52% among 260,000;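 active = percent inhibition above 40 after rounding to a whole number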;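 note: rat C6 glioma host cells with rolipram phosphodiesterase inhibitor present; the protocol text gives 20 µM as final concentration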
# EP2 mod = modulates human prostaglandin E2 receptor EP2 signaling. P43116. EP2-expressing cells, cAMP HTRF FRET, PGE2 co-stimulation. induction, % at 25 µM. AID 940. hit rate 0.83% among 260,000;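 active = compounds whose cAMP rise, as percent of the full-agonist control response, exceeds 60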;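 note: rat C6 glioma line stably carrying human EP2 under a CMV promoter; the protocol text gives 20 µM as final concentration; 100% = response of wells given 1 µM PGE2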
# * = called active by the depositor; · = no result shown; [ ] = another dose, or the depositor's remark.
SMILES,eIF4E 4G PPI,PERK inhibitor,EP2 antag,EP2 mod
CC1=C(CC[C@H](C)CO)O[C@@H]2C[C@@H]3[C@H]4CC[C@H]5C[C@@H](O)CC[C@]5(C)[C@@H]4CC(=O)[C@@]3(C)[C@H]12,·,·,65*,24
COc1ccccc1NC(=O)N(Cc1ccccc1)c1ccccn1,-6,1,-3,61*
COc1cccc(CN2CCN(Cc3ccc(OC)c(CO)c3)[C@@H](C)C2)c1,·,·,·,1
Cc1cc2ccccc2nc1SCC(=O)c1ccccc1,·,·,9,81*
Cc1ccc(CNC(=O)CN2C(=O)C3(OCCCO3)c3ccccc32)cc1,-2,0,10,15
COC(=O)c1sc2ncccc2c1OCc1c(Cl)cccc1Cl,6,0,4,62*
O=C(CSc1n[nH]c(-c2cccc(Br)c2)n1)Nc1ccc(Br)cc1,·,·,16,-129
CC(C)c1cc(C(=O)Nc2cccc(Cl)c2)no1,63*[fluorescence artefact?],0,5,-17
Cc1nn(CC(=O)NCCCN2CCC(C)CC2)c(=O)c2cc3occc3n12,·,·,6,-17
CCOC(=O)CCN(Cc1cccs1)S(=O)(=O)c1ccc(F)cc1,5,0,5,43
c1ccc(-c2nnc(CN3CCN(c4ccccc4)CC3)o2)cc1,1,2,11,-47
O=C(CSc1ccc(Cl)cc1)Nc1ccc(NC(=O)c2ccco2)c(Cl)c1,·,·,17,-68
COc1ccc(C(=O)Cn2c(=N)n(C)c3ccccc32)cc1,0,0,5,-47
CC(/C=C1\SC(=S)N(c2ccc(C(=O)O)cc2)C1=O)=C\c1ccccc1,2,0,5,14
Cc1nnc(Sc2nc3c(c(=O)n(C)c(=O)n3C)n2Cc2ccccc2Cl)s1,·,0,1,·
Cc1ccc(C(=O)c2cc([N+](=O)[O-])ccc2N2CCCCC2)c(C)c1,0,0,6,63*
Nc1nc(N)nc(-c2ccccc2-c2nc(N)nc(N)n2)n1,0,1,2,-20
COc1ccc(NC(=S)Nc2cnc3ccccc3c2)c(OC)c1,2,2,44*,-64
NC(=O)CSc1nc2ccc([N+](=O)[O-])cc2[nH]1,1,1,6,20
CCOc1ccc2[nH]c(=O)c(CN(CC3COCCO3)C(=O)c3ccccc3F)cc2c1 (centres undefined),·,·,16,-8
O=C(CSc1nc(-c2ccccc2)nc2c1Cc1ccccc1O2)Nc1ccccc1,3,1,·,9
COc1ccccc1NC(=O)CN1C(=O)C(C)(C)Oc2ccc(C(=O)NC3CCCC3)cc21,·,·,8,31
O=C1c2ccccc2C(=O)N1c1ccc(Cc2ccc(N3C(=O)c4ccccc4C3=O)cc2)cc1,·,·,49*,15
Nc1ncnc2c1ncn2[C@@H]1O[C@H](CO)[C@@H](O)[C@H]1O,-5,1,13,30
Cc1n[nH]c(C)c1Cc1c(F)cccc1Cl,-1,1,-2,87*
SMILES,eIF4E 4G PPI,PERK inhibitor,EP2 antag,EP2 mod
C=C(C)CSc1nc2c(c(=O)n(C)c(=O)n2C)n1Cc1ccccc1Cl,·,·,9,74*
Cc1cccc(NC(=O)CSc2nc3c(C)ccc(C)c3cc2C#N)c1,·,·,4,11
CCN1CCN(CCNC(=O)c2ccc(/C=C3/Sc4ccccc4N(Cc4cccc(Cl)c4)C3=O)cc2)CC1,36*,1,1,-22
O=[N+]([O-])c1ccc(C2=Nn3cnnc3SC2)cc1,62*,1,7,-21
O=C1c2ccccc2C(=O)N1SC1CCCCC1,10,2,87*,-36
Cc1cc2cc(CN(Cc3ccc(F)cc3)C(=O)N(C)C)c3nnnn3c2cc1C,·,·,7,2
c1ccc(B2OC[C@@H]3OB(c4ccccc4)O[C@H]([C@@H]4COB(c5ccccc5)O4)[C@H]3O2)cc1,·,·,41*,13
Cc1ccc2cc(CN(C(=O)Nc3ccccc3F)C3CCCC3)c(=O)[nH]c2c1,·,·,12,-18
O=C(O)c1cccc(N/N=C/C2=C(Cl)c3cc(Cl)ccc3SC2)c1,16,2,9,63*
O=C(NNc1nc2ccccc2s1)C1CC1,-5,3.6*,16,15
Cc1ccc(C)c2nc(SCC(=O)Nc3nccs3)c(C#N)cc12,·,·,26,70*
Cc1ccc(/C=C2/C(=O)ON=C2c2ccccc2)o1,-2,1,80*,-50
